# About 240 (0.17%) of roughly 140,000 compounds were called active. Entries that show only a call come without a potency. Not shown: some 9% with an inconclusive outcome. Calls come from the whole dose curve; as a rule, active = well fitted inhibition curve with a large enough effect; inconclusive = small, poorly fitted or top-dose-only effect; inactive = no such curve, though single readings can be large or run the other way. This excerpt belongs to a sample that is enriched for actives.
# Assay: Primary qHTS assay for inhibitors of alpha-synuclein gene (SNCA) expression; note: nearly all actives have a fitted effect of over 45% in size
# Details: HEK-293 SNCA-luciferase knock-in, luminescence, 24 h; series mostly up to 57.2 µM
# Excerpt: Assay Submitter (PI): Daniel R. Scoles Ph.D.
# Department of Neurology, University of Utah, Salt Lake City, Utah
# Accumulation of alpha-synuclein is a main underlying pathological feature of Parkinson's disease (PD) and alpha-synucleinopathies, for which lowering expression of the alpha-synuclein gene (SNCA) is a potential therapeutic avenue. Using a cell-based luciferase reporter of SNCA expression we performed a quantitative high throughput screen (qHTS) of 155,885 compounds in dose response. The screening assay was generated using genome editing to insert the luciferase gene downstream and in frame of the SNCA gene in HEK-293 cells (1). A viability counterscreen using GF-AFC was used to eliminate cytotoxic and false positive compounds. After in silico analysis (clustering, removal of frequent hitter nuisance chemotypes), inhibitor compounds from the primary screen were selected for follow up and re-tested at 11-doses in the SNCA-luc cells (luciferase and GF-AFC confirmation), and in CMV-luc expressing cell line to flag general transcriptional repressors.
# Described herein are the results of the primary screen for SNCA inhibitors; decrease in luciferase signal (inhibition of the SNCA gene expression) is the desired output for this assay.
# 1. Dansithong, W., Paul, S., Scoles, D. R., Pulst, S. M., and Huynh, D. P. (2015) Generation of SNCA Cell Models Using Zinc Finger Nuclease (ZFN) Technology for Efficient High-Throughput Drug Screening. PLoS ONE 10, e0136930.
# SEQUENCE No. (e.g., 1, 2, 3, etc.); […] (e.g., Cells, Incubation, Reagent, etc.); VALUE; DESCRIPTION
# 1; Cells; 4 uL; Dispense 1500 HEK-293-SNCA-luc cells/well into Greiner 1536-well white / solid bottom tissue culture treated plate. The plate was covered with metal lids with gas-exchange holes.
# 2; Incubate; 24 hours; Incubate at 37C, 5% CO2, 95% RH.
# 3; Compounds; 23 nL; Compounds and controls were transferred via a Kalypsys Pin Tool (Wako USA) equipped with a 1536-slotted pin array. The plate was covered with metal lids with gas-exchange holes.
# 4; Incubate; 24 hours; Incubate at 37C, 5% CO2, 95% RH.
# 5; Dispense; 1 uL; Dispense Gly-Phe-7-amino-4-trifluoromethylcoumarin (GF-AFC, prepared at 125 uM in PBS) was added. The plate was covered with metal lids with gas-exchange holes.
# 6; Incubate; 30 min; Incubate at 37C, 5% CO2.
# 7; Detector; Fluorescence; Measure fluorescence with ViewLux microplate reader (PerkinElmer) equipped with 405/10 excitation and 540/25 emission filters.
# 8; Dispense; 3 uL; Dispense ONE-Glo ([…]) lucifase detection reagent was added to each well. Plates were covered with metal lids with gas-exchange holes.
# 9; Incubate; 15 min; Incubate at room temperature.
# 10; Detector; Luminescence; Measure luminescence with ViewLux microplate reader (PerkinElmer) equipped with clear filters.
# NOTES (numbers refer to sequence above)
# 1; HEK-293-SNCA-luc were cultured and suspended in phenol-red free DMEM (4.5 g/L glucose, 25 mM HEPES, cat #21063 (Thermo)).
# 3; Compounds were added to the assay plate in an 11-point intra plate dose response, 1:3 titration in DMSO with a final concentration range of […]. Vehicle-only plates, with DMSO being pin-transferred to every well, were inserted at the beginning of screening runs to confirm expected assay performance. Activity was normalized to wells containing medium only (-100% activity, full inhibition) and SNCA-luc cells treated with DMSO vehicle control (0% activity), contained on the same plate as test samples.
# 10; Signals were analyzed, and dose-response curves were fit using the Hill equation. Compounds in curve classes -1.1, -1.2, -2.1, -2.2 in the SNCA-luc assay were considered active. Compounds were eliminated from further consideration if also active (curve class -1.1, -1.2, -1.3, -1.4, -2.1, -2.2, -2.3, -2.4) in the GF-AFC cytotoxicity assay.
# Potency is the fitted concentration of half-maximal effect.
row,Compound,Potency
1,CNC(=O)C1CCCCN1Cc1ccc(-c2cccs2)cc1 (configuration not stated),inactive
2,CCCNC(=O)C(NC(=O)c1ccccc1C)C1CCN(C(=O)c2ccc(OC)cc2)CC1 (configuration not stated),inactive
3,O=C(Cc1ccccn1)N1CCC(C(=O)N2CCC(N3CCCC3=O)CC2)CC1,inactive
4,CCCn1c(NCc2ccccc2F)nc2ccccc21,inactive
5,O=C(NCc1cccc(F)c1)c1c[nH]c2ncccc12,inactive
6,CC(=O)N1CCN(C(=O)c2ccc3nc(-c4ccncc4)oc3c2)CC1,inactive
7,CN(C)c1ccc(CN[C@H]2[C@H](O)[C@@H](N3CCC(Cc4ccccc4)CC3)[C@@H]3OC[C@H]2O3)cc1,inactive
8,CC(C)CN(CC1CN(C(=O)Cc2cccs2)CCO1)C(=O)c1cccc2ccccc12 (configuration not stated),inactive
9,CCOC(=O)C1CCCN(C(=O)c2ccc3oc(-c4ccccn4)nc3c2)C1 (configuration not stated),inactive
10,Cc1ccc(-c2noc([C@@H]3C[C@@H](O)CN3Cc3cccc(C#N)c3)n2)cc1F,inactive
11,Cc1c(Cl)cccc1NC(=O)N(C)CC1CCOC1 (configuration not stated),inactive
12,COc1ccc(-c2cn3cc(C(=O)NCc4ccc(F)cc4)nc3s2)cc1,inactive
13,Cc1cc(OC2CN(C(=O)c3ccccc3F)C2)ccc1F,inactive
14,CC(=O)N1CCC(N[C@H]2C[C@@H](Cc3cc(CN(C)c4ccccc4)on3)C2(C)C)CC1,inactive
15,O=C1NCc2ccccc2CC12CCCN2Cc1ccccc1OC(F)(F)F (configuration not stated),inactive
16,COCc1nc(C2CC(N)C2)cc(N2CCC(c3[nH]ncc3C)CC2)n1 (configuration not stated),inactive
17,Cc1ccc(OCCn2c(CNc3ccccc3C)nc3ccccc32)cc1,inactive
18,O=c1c2nc(-c3ccccc3)ccc2ncn1Cc1ccccc1,inactive
19,O=S(=O)(c1cccc(F)c1)N1CC[C@@H]2COCCN(Cc3cccnc3)[C@@H]2C1,inactive
20,CN1C[C@H](O)C[C@H]1c1nnc2n1CCN(C(=O)c1cc3ccccc3[nH]1)CC2,inactive
21,CCOC(=O)C1CCCN(C(=O)Cc2ccc(N(Cc3cccc(F)c3)C(=O)c3ccco3)cc2)C1 (configuration not stated),inactive

row,Compound,Potency
1,O=C1CO[C@H]2CN(C3CCC3)C[C@H]2N1Cc1ccc(OC(F)(F)F)cc1,inactive
2,O=C(NCc1ccc(F)cc1)c1nc(-c2ccccc2)c2ccccn12,inactive
3,COc1ccc(CC(=O)N2CC[C@@H](CC(=O)O)[C@@H](CCN(C)c3ccccc3)C2)cc1,inactive
4,COc1ccccc1Nc1ccnc(N2CCC(C(=O)N3CCC(c4ccccc4)CC3)CC2)n1,inactive
5,CC(C)NC(=O)C1(CCO)CCN(c2ncccn2)C1 (configuration not stated),inactive
6,COc1cccc(CC(=O)NC2CCN(c3cc(-c4ccc(F)cc4)[nH]n3)C2)c1 (configuration not stated),inactive
7,Cc1ccccc1C(=O)N1CCC(C(=O)N2CCC(c3nc4ccncc4[nH]3)C2)CC1 (configuration not stated),inactive
8,COC(=O)N1CCN(C(=O)c2cccc(-c3ccccc3OC)c2)CC1,inactive
9,COc1ccc(-c2ccnc(N[C@H]3CO[C@H]4[C@@H]3OC[C@H]4OC(=O)Nc3cccc4ccccc34)n2)cc1,inactive
10,CCOc1cccc(CN2CCC(Oc3ccc(-c4noc(C5CC5)n4)cc3)C2)c1 (configuration not stated),inactive
11,O=C(C1CCC(Cn2c(=O)c3sccc3n(Cc3ccccc3F)c2=O)CC1)N1CCCCC1 (configuration not stated),25.1 µM (active)
12,COc1cc(OC)c(CNC(=O)c2c(C)noc2-c2cc(OC)c(OC)c(OC)c2)c(OC)c1,inactive
13,O=C1NC(=NC2CCCC2)C2(CCCN(Cc3ccsc3)C2)N1c1cc(F)cc(F)c1 (configuration not stated),inactive
14,COc1ccc(-c2nc(CN3CCOC(CN)C3)c(C)o2)c2ccccc12 (configuration not stated),inactive
15,CCCn1c(NCc2ccc(N(CC)CC)cc2)nc2ccccc21,17.8 µM (active)
16,CC1=C[C@@H](CNC(=O)Nc2ccccc2)[C@H](C(C)C)C[C@H]1CC(=O)NCCN(C)C,inactive
17,CCOc1ccc2c(n1)CCN(C(=O)NC1CCCCC1)C2,inactive
18,Oc1ccc(-c2nc(C3CC3)nc3c2CN(Cc2ccc(F)cc2)CC3)cc1,inactive
19,Cc1cccc(-c2nc3ccc(C(=O)N4CCCCC4)cc3o2)n1,7.94 µM (active)
20,CC1=C(C(=O)N(C)C)C(c2ccc(Cl)cc2)N2C(CC(=O)NCc3ccco3)=CSC2=N1 (configuration not stated),inactive
21,CC1(c2cccnc2)N(CCOc2ccccc2)C(=O)OC12CCN(C(=O)c1cccc(Cl)c1)CC2 (configuration not stated),inactive

row,Compound,Potency
1,COc1ccc(CN2CC(Oc3ccc(OC)cc3)C2)cc1,inactive
2,Cc1cccc(OCCc2noc(C3CCCN(Cc4ccccc4C#N)C3)n2)c1 (configuration not stated),inactive
3,Cc1ccc(C(=O)N2CCC3(CC2)NC(=O)N(Cc2ccc(F)cc2)C3=O)cc1,inactive
4,Cc1nonc1CC(=O)NC1CC(=O)N(Cc2cccc3ccccc23)C1 (configuration not stated),inactive
5,O=C(NCCc1ccccc1)C1=NO[C@@H]2CN(Cc3ccc(F)cc3)C[C@H]12,inactive
6,Cc1ccc(-c2ccccc2CN2CCN(C(=O)NC(C)C)CC2)cc1Cl,inactive
7,O=C(Cc1ccccn1)N1CCCC(C(=O)N2CCC(c3nc4ncccc4[nH]3)CC2)C1 (configuration not stated),inactive
8,CC1=C[C@@H](CN2CCCC2)[C@H](C(C)C)C[C@H]1Cc1nnc(-c2ccc([N+](=O)[O-])cc2)o1,inactive
9,Cc1ccc(OCC(=O)N2CCC(c3nn(C)c4c3COCC4)CC2)cc1,inactive
10,Cc1nc(N2CCC(NCCNc3ccncc3C)CC2)c2ccsc2n1,inactive
11,COc1ccc(-c2nc3ccncc3[nH]2)cc1,10 µM (active)
12,CC(C)CNC(=O)C1CCCN(c2nccc(Nc3ccccc3F)n2)C1 (configuration not stated),inactive
13,CCOc1ccc(NC(=O)CN(Cc2ccccc2)S(=O)(=O)c2ccc(Cl)cc2)cc1,inactive
14,CN(Cc1ccccc1)C(=O)CC1CCN(C(=O)CCC2CCCC2)C1 (configuration not stated),inactive
15,COc1ccc2[nH]cc(CCNc3cc(-c4ccccc4CN(C)C)ncn3)c2c1,inactive
16,COCCOCC1(CNS(=O)(=O)c2c(C)noc2C)C[C@@H](O)[C@@H](O)C1 (some centres not stated),inactive
17,O=C(NCCc1ccccc1)c1ccc2nnc(C3CCCC3)n2c1,inactive
18,Cn1ncc2c(C(=O)NCc3cccnc3)cc(C(C)(C)C)nc21,inactive
19,CCCS(=O)(=O)N1CCC(CCOC)(NC(=O)NCC)CC1,inactive
20,CCC(=O)N1CCC2(CC1)OCC(C(=O)NCc1ccccc1)N2C(=O)c1ccc(C)cc1 (configuration not stated),inactive
